Our source for the Potency and viability values is PubChem BioAssay (NCATS).

Records with an inconclusive call do not appear. A number with no mark means an inactive call. Calls of active or inactive are those of the source. Calls come from the whole dose curve; as a rule, active = well fitted curve in the direction sought with a large enough effect; inconclusive = small, poorly fitted or top-dose-only effect, or another doubt; inactive = no such curve, though single readings can be large; an effect the other way counts as inactive or inconclusive.

For test [1], the target named is Aldehyde dehydrogenase, mitochondrial (Homo sapiens) (UniProt P05091). The test can be described thus: qHTS for Inhibitors of the Aldehyde Dehydrogenase Family (ALDH2) Primary screen (AID 2061308).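 Note: plate controls were vehicle for no effect and reference inhibitor for full effect; nearly all actives have a fitted effect of over 55% in size.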 Background: qHTS replaces the single test concentration by a dilution series.
Test [2] has as its target Retinaldehyde dehydrogenase 3 (Homo sapiens) (UniProt P47895). Kind of test: qHTS for Inhibitors of the Aldehyde Dehydrogenase Family (ALDH1A3) Primary screen (AID 2061315).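 Note: plate controls were DMSO vehicle for no effect and reference inhibitor for full effect.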
Test [3] can be described thus: BET inhibitor-based combinations targeting novel dependencies in MECOM-rearranged (r) AML: OCI-AML3 cell line (AID 2202232). Note: nearly all actives have a fitted effect of over 35% in size. Note: potency is the fitted concentration of half-maximal effect. To be noted: Potency: OCI-AML3 viability. The essentials: (§1)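 AML cell lines seeded at 500 cells/well, treated with 11-point dose curves for 48 h. Viability by CellTiter-Glo luminescence, normalised to DMSO and empty wells; activity expressed as AUC and per-cell-line Z-transformed AUC.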

Test [4] is described as follows: BET inhibitor-based combinations targeting novel dependencies in MECOM-rearranged (r) AML: MV-4-11 cell line (AID 2202233). Note: potency is the fitted concentration of half-maximal effect; nearly all actives have a fitted effect of over 45% in size. The essentials:
(§2)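 Cells at 500/well were exposed for 48 hr to MIPE v5.0 drugs as 11-point dose curves. Viability was read by CellTiter-Glo luminescence and normalized to DMSO and empty-well controls. Activity was expressed as AUC and per-cell-line Z-AUC.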

The nature of test [5]: BET inhibitor-based combinations targeting novel dependencies in MECOM-rearranged (r) AML: HNT-34 cell line (AID 2202234). Note: potency is the fitted concentration of half-maximal effect; nearly all actives have a fitted effect of over 35% in size. The essentials:
as §2

Test [6] is described as follows: BET inhibitor-based combinations targeting novel dependencies in MECOM-rearranged (r) AML: UCSD-AML1 cell line (AID 2202235). Note: nearly all actives have a fitted effect of over 40% in size. Note: potency is the fitted concentration of half-maximal effect. An outline of the steps: as §2
Test [7] in a line: BET inhibitor-based combinations targeting novel dependencies in MECOM-rearranged (r) AML: AML-191 cell line (AID 2202236; note: nearly all actives have a fitted effect of over 35% in size; note: potency is the fitted concentration of half-maximal effect). The essentials: as §1
Test [8] can be described thus: BET inhibitor-based combinations targeting novel dependencies in MECOM-rearranged (r) AML: SET-2 cell line (AID 2202231).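 For viability: plate controls were DMSO treated cells for no effect and wells without cells for full effect.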 Note: nearly all actives have a fitted effect of over 35% in size. Note: potency is the fitted concentration of half-maximal effect. To be noted: SET-2 AML cells viability, CellTiter-Glo luminescence, 48 h; viability: active compounds read low, concentration not given here. An outline of the steps:
as §1

The nature of test [9]: BET inhibitor-based combinations targeting novel dependencies in MECOM-rearranged (r) AML: AML-194 cell line (AID 2202237; note: nearly all actives have a fitted effect of over 40% in size; note: potency is the fitted concentration of half-maximal effect). The essentials:
as §1

Take `COc1cccc(Nc2ncnn3ccc(CN4CC[C@@H](N)[C@H](O)C4)c23)c1`: the Potency result in [1] and in test [2] was “inactive” throughout. Further, the Potency is 14.8 µM (active) in test [3]; 0.296 µM (active) in [4]; 1.32 µM (active) in test [5]; 4.17 µM (active) in [6]; 4.68 µM (active) in [7].

As to `COc1ccc(OC)c(-c2nnc3ccc(-c4ccc(OC)c(O[C@@H]5CCOC5)c4)nn23)c1`, the Potency result in test [1] and in test [2] was “inactive” throughout. The Potency was 8.33 µM (active) in [8], 4.17 µM (active) in test [3], 1.05 µM (active) in [5] and 2.35 µM (active) in [9].

For the molecule `C[C@@H]1CCNC(=O)c2cc3ccc(C(=O)Nc4nc5ccccc5n4CCCN(C)C)cc3n21`, the Potency result in test [1] and in test [2] was “inactive” in each case. The results for the Potency in [3], in test [4] and in test [5] were 6.61 µM (active), 0.59 µM (active) and 16.6 µM (active), respectively.

Take `CCCNC(=O)[C@H]1O[C@@H]1C(=O)N[C@H](C(=O)N1CCC[C@H]1C(=O)OC)C(C)CC` (some centres not stated): the Potency entry in test [1] and in test [2] was “inactive” throughout. Further, the Potency in test [8] is 26.3 µM (active); in test [3], 2.09 µM (active); in test [5], 23.5 µM (active); in [9] it was 10.5 µM (active).

A word on the viability: it is a read-out of living cells in per cent, often relative to untreated cells. For `O=C(Nc1cccnc1)c1cc(-c2ccnc(F)c2)ccc1OCc1ccccc1`, the Potency entry in test [1], in test [2], in test [6], in test [7] and in [9] was “inactive” in each case. Besides, in [8], the viability was 121%. Also, the Potency in [4] was 3.72 µM (active).

For `CNCc1ccc(-c2cc(-c3nc(-c4ccc(S(=O)(=O)C(C)C)cc4)cnc3N)on2)cc1`, the Potency entry in test [1], in [2] and in test [3] was “inactive” in each case. For the same molecule, the Potency in test [6] is 0.742 µM (active).

In the case of `CCN1CCN(Cc2ccc(NC(=O)c3ccc(C)c(/C=C/c4cnc5[nH]ccc5c4OC)c3)cc2C(F)(F)F)CC1`, the Potency entry in test [1] and in test [2] was “inactive” in each case. Further, the Potency in test [8] is 5.9 µM (active); in test [3], 5.25 µM (active); in test [5] it was 0.209 µM (active); in test [6], 2.95 µM (active); in test [7], 2.95 µM (active); in [9] it was 2.95 µM (active).

As for `C#Cc1cccc(Nc2ncnc3cc(OCCOC)c(OCCOC)cc23)c1`, the Potency result in [1] and in test [2] was “inactive” in each case. Moreover, the Potency in [4] is 5.9 µM (active); in test [5] it was 5.25 µM (active).

For the molecule `Cc1[nH]c(/C=C2\C(=O)Nc3ccc(F)cc32)c(C)c1C(=O)NC[C@H](O)CN1CCOCC1`, the Potency entry in test [1] and in [2] was “inactive” each time. Further, the Potency in test [3] is 5.25 µM (active); in test [4], 0.0742 µM (active); in test [6] it was 10.5 µM (active); in test [7] it was 4.17 µM (active); in [9], 10.5 µM (active).

With `COc1cc2nc(-c3ccc(N4CCN(C)CC4)cc3)nc(NCCN3CCOCC3)c2cc1OC`, the Potency result in test [1] and in test [2] was “inactive” throughout. For the same molecule, the Potency was 5.9 µM (active) in test [8]; 2.35 µM (active) in test [4]; 4.68 µM (active) in test [6]; 9.34 µM (active) in test [7]; 13.2 µM (active) in test [9].

As to `COc1ccc(Cl)c(Nc2nc3ccccc3nc2NS(=O)(=O)c2cccc(NC(=O)C(C)(C)N)c2)c1`, the Potency result in test [1] and in [2] was “inactive” in each case. Also, the viability in [8] was 103%. Moreover, the results for the Potency in [4], in [7] and in test [9] were 7.42 µM (active), 16.6 µM (active) and 20.9 µM (active), respectively.

As to `COc1ncc(Nc2ncc([C@H](C)N3CCN(S(C)(=O)=O)CC3)cc2-c2nc(C)nc(N)n2)cc1F`, the Potency entry in test [1] and in test [2] was “inactive” each time. The Potency in [3] is 0.0468 µM (active); in [4], 0.0417 µM (active); in [6], 0.296 µM (active).

As for `CCC(=O)Nc1cccc(Oc2nc(Nc3ccc(N4CCN(C)CC4)cc3OC)ncc2Cl)c1`, the Potency entry in test [1], in test [2] and in test [6] was “inactive” in each case. The Potency is 20.9 µM (active) in [8], 11.8 µM (active) in [5], 18.6 µM (active) in [7] and 23.5 µM (active) in test [9].

Regarding `COc1cc2ncnc(Nc3ccc(O)c(Br)c3)c2cc1OC`, the Potency entry in test [1] and in test [2] was “inactive” in each case. For the same molecule, the Potency in test [4] is 1.48 µM (active); in test [5] it was 5.25 µM (active).

In the case of `Cn1cc(-c2cnc3ccc4ccc(CS(=O)(=O)NCc5ccccn5)cc4c(=O)c3c2)cn1`, the Potency entry in test [1], in [2] and in test [6] was “inactive” each time. Moreover, the Potency was 16.6 µM (active) in test [8], 23.5 µM (active) in [5] and 23.5 µM (active) in [7].

`CCn1c(=O)c(-c2ccc(-c3cncs3)cc2Cl)cc2cnc(Nc3ccc(N4CCN(C)CC4)cc3)nc21`: the Potency result in test [1] and in [2] was “inactive” throughout. Moreover, the Potency in test [4] was 1.86 µM (active).

Turning to `C=CC(=O)Nc1ccc2ncnc(Nc3cccc(Br)c3)c2c1`, the Potency result in test [1] and in [2] was “inactive” each time. Also, the Potency was 26.3 µM (active) in test [8]; 11.8 µM (active) in test [3]; 9.34 µM (active) in test [5]; 8.33 µM (active) in test [6]; 8.33 µM (active) in test [7]; 11.8 µM (active) in test [9].

As to `C=CC(=O)Nc1ccc2ncnc(Nc3ccc(OCc4cccc(F)c4)c(Cl)c3)c2c1`, the Potency result in test [1] and in test [2] was “inactive” each time. The Potency in test [8] was 10.5 µM (active); in test [4], 6.61 µM (active); in test [6], 7.42 µM (active); in [7], 7.42 µM (active); in test [9] it was 8.33 µM (active).

As to `COc1cc(-c2cc(-c3ccc(N4CCNCC4)cc3)cnc2C)cc(OC)c1OC`, the Potency entry in [1] and in test [2] was “inactive” in each case. Moreover, the Potency is 8.33 µM (active) in test [3] and 10.5 µM (active) in test [4].

For the molecule `C[C@@H](Nc1ncnc2[nH]c(-c3ccc(O)cc3)cc12)c1ccccc1`, the Potency entry in test [1] and in test [2] was “inactive” in each case. In addition, the Potency in test [8] is 5.25 µM (active); in test [4], 14.8 µM (active); in [5], 14.8 µM (active); in test [7], 14.8 µM (active).

Consider `CC(=O)O[C@H]1C(=O)[C@@]2(C)C([C@H](OC(=O)c3ccccc3)[C@]3(O)C[C@H](OC(=O)[C@H](O)[C@@H](NC(=O)c4ccccc4)c4ccccc4)C(C)=C1C3(C)C)[C@]1(OC(C)=O)CO[C@@H]1C[C@@H]2O` (some centres not stated), for which the Potency entry in test [1] and in [2] was “inactive” throughout. In addition, the values for the Potency in test [8], in [3] and in [5] were 0.148 µM (active), 0.0059 µM (active) and 0.0042 µM (active), respectively.
